Laboratory results from PubChem BioAssay.
Unmarked numbers belong to inactive results. The rule behind the calls is not given here. Non-standard residues stand in square brackets, D forms with d. Residues, ends and D or L forms follow the SMILES beside them. Orn = NCCC[CH](N)C(=O)O

The molecules below were run on Aerobactin synthetase IucA (Klebsiella pneumoniae hvKP1) (assay: IucA enzyme inhibition, primary screen, biochemical, Spectrum library (AID 1346200;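 note: 100% = wells without compound and 0% = wells lacking enzyme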)). Settings: malachite green pyrophosphate, A620, at 8 µM, stronger effect = lower value.

SMILES | activity remaining
CCCCCCCCCCCCCCCCCCOCC(O)CO (stereo unspecified) | 104%
CC1(C)OCC(C2OC(=O)C(O)=C2O)O1 (stereo unspecified) | 87.7%
CCN1CCN(C(=O)NC(C(=O)N[C@@H]2C(=O)N3[C@@H]2SC(C)(C)[C@@H]3C(=O)O)c2ccccc2)C(=O)C1=O (stereo partly specified) | 104%
CC1=C(C(=O)O)N2C(=O)[C@@H](NC(=O)C(N)c3ccc(O)cc3)[C@H]2SC1 (stereo partly specified) | 103%
NC(N)=N/N=C\c1c(Cl)cccc1Cl | 97%
CC(C)CC1NC(=O)C(CCCN)NC(=O)C(C(C)C)NC(=O)C2CCCN2C(=O)C(Cc2ccccc2)NC(=O)C(CC(C)C)NC(=O)C(CCCN)NC(=O)C(C(C)C)NC(=O)C2CCCN2C(=O)C(Cc2ccccc2)NC1=O (stereo unspecified) (cyclo(FPV[Orn]LFPV[Orn]L); configuration not given here) | 122%
CC(=O)O[C@H]1CCC2(C)C3=C(CCC2C1(C)C)[C@@]1(C)CC[C@@H](C(C)CCC=C(C)C)[C@]1(C)CC3 (stereo partly specified) | 109%
O=C(Oc1cccc2cccnc12)c1ccccc1 | 92.9%
NC[C@@H]1O[C@H](O[C@@H]2[C@@H](CO)OC(O[C@@H]3[C@@H](O)[C@H](N)C[C@H](N)[C@H]3OC3O[C@H](CN)[C@@H](O)[C@H](O)[C@H]3N)[C@@H]2O)[C@H](N)[C@@H](O)[C@@H]1O (stereo partly specified) | 99.1%
Cc1ccc2c(Cl)cc(Cl)c(O)c2n1 | 85.6%
COc1cc([C@@H]2c3cc4c(cc3[C@H](O)[C@H]3COC(=O)[C@@H]23)OCO4)cc(OC)c1OC | 82.7%
